Results filed as inconclusive are left out. Entries that show only a call come without a potency. Activity calls are given as the source filed them. Unless noted, calls come from the whole dose curve; as a rule, active = well fitted curve in the direction sought with a large enough effect; inconclusive = small, poorly fitted or top-dose-only effect, or another doubt; inactive = no such curve, though single readings can be large; an effect the other way counts as inactive or inconclusive.
How the values were obtained:
[1] = Cytometric Cell-Based qHTS for Inhibitors of the mTORC1 Signaling Pathway in MEF (Tsc2-/-, p53-/-) Cells (AID 2660);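 note: Tsc2 and p53 null MEFs carrying empty vector with compound for 24 h; percent of cells above a phospho-rpS6 to PI ratio cutoff in each well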
Outline: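 Cells are plated, treated with compound for 24 hrs at 37 degree Celsius, then fixed, blocked and immunostained for phospho-rpS6 Ser235/236. Propidium iodide counterstain follows. Per-well % positive cells is derived from the PI-normalized phospho-S6 signal.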

[2] = High Content Imaging Cell-Based qHTS for Inhibitors of the mTORC1 Signaling Pathway in MEF (Tsc2-/-, p53-/-) Cells (AID 2666); settings: at 38.3 µM (top of the series);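 note: percent of cells scored positive for phospho-rpS6 Ser235/236 immunostaining by imaging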
Outline: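 Tsc2-/-, p53-/- MEFs (empty-vector stable) grown in DMEM + 10% FBS were exposed to compounds for 24 hrs at 37 degree Celsius, fixed, and stained with Alexa-488 anti-phospho-rpS6 Ser235/236 plus Hoechst. Imaging gave the percentage of positive cells per well.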

[3] = High Content Imaging Cell-Based qHTS for Inhibitors of the mTORC1 Signaling Pathway in MEF Cells (AID 2667); note: potency is the fitted concentration of half-maximal effect
Outline: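 Tsc2-/-, p53-/- MEFs stably re-expressing WT Tsc2, grown in DMEM + 10% FBS, were treated with compounds for 24 hrs at 37 degree Celsius, fixed, and stained with Alexa-488 phospho-rpS6 Ser235/236 antibody plus Hoechst; results given as % positive cells.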

[4] = Cytometry Cell-Based qHTS for Inhibitors of the mTORC1 Signaling Pathway in MEF cells (AID 2668); note: potency is the fitted concentration of half-maximal effect
Outline: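 MEFs (Tsc2-/-, p53-/- stably expressing WT Tsc2) treated 24 h at 37 degree Celsius, fixed, stained with Alexa-488 anti-phospho-rpS6 Ser235/236 and propidium iodide; Acumen laser scanning. Reported as % positive cells, phospho-S6 normalized to PI.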

[5] = Validation screen for small molecules that induce DNA re-replication in MCF 10A normal breast cells (AID 463097); note: nearly all actives have a fitted effect of over 60% in size
Outline: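 MCF 10A cells exposed to compound 48 hr at 37 C, 5% CO2, then Hoechst-stained 40 min. Laser-scanning imaging of nuclear DNA content (405 nm ex, 500-530 nm em); re-replication scored as rise in nuclei with elevated fluorescence intensity.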

[6] = biological target: Ubiquitin carboxyl-terminal hydrolase 2 (Homo sapiens) (UniProt O75604); assay: qHTS Validation Assay for Inhibitors of Ubiquitin-specific Protease USP2a Using CHOP2 as the Reporter (AID 463106)
Outline: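 Readout was coupled fluorescence (Ex 485/Em 531 nm), read 60 min after adding 25 nM final Ub-CHOP2 and 25 nM reporter substrate. Beforehand, 10 nM final USP2 core had 30 min at RT with compound in pH 8.0 buffer. Curves were fitted after normalization to NEM and flagged for artifacts using time-zero reads.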

[7] = biological target: DNA polymerase III PolC-type (Bacillus subtilis (strain 168)) (UniProt P13267); assay: qHTS Validation Assay for the Inhibitors of DNA Replication in Gram-Positive Bacteria (AID 485295); note: potency is the fitted concentration of half-maximal effect
Outline: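 Reconstituted B. subtilis Pol III holoenzyme (PolC, beta clamp, SSB, primase) preincubated with compound, then M13Gori single-stranded circular template with dNTPs/NTPs added; room temperature reaction. Stopped with EDTA/PicoGreen; dsDNA fluorescence read, EDTA as full-inhibition control.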

[8] = biological target: Tumor susceptibility gene 101 protein (Homo sapiens) (UniProt Q99816); assay: qHTS Validation Assay for Iinhibitors of HIV-1 Budding by Blocking the Interaction of PTAP/TSG101 (AID 485342; calls by dose curve)
Outline: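 Tsg101 binding domain (10 uM) with FITC-labeled PTAP peptide (50 nM) in HEPES pH 7.5 buffer, 20 min at r.t. with compounds. Binding measured by fluorescence polarization.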

[9] = qHTS Validation Assay to Find Inhibitors of Chronic Active B-Cell Receptor Signaling (AID 485345; active = well fitted curve in the direction sought with a large enough effect in the main read-out, with a control signal flat, not every such curve was filed as active)
Outline: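 Read-out: ratio of filter-corrected green (IkappaBalpha fusion) to red (native) luciferase signal in doxycycline-induced TMD8 cells after 4 h at 37C. Titration spanned 46 uM–3 nM; Data were normalised to basal cells and 10 uM MG-132 wells.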

[10] = biological target: RecQ-like DNA helicase BLM (Homo sapiens) (UniProt P54132); assay: qHTS Validation Assay for Inhibitors of Bloom's syndrome helicase (BLM) (AID 2364)
Outline: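 Forked 20-bp duplex substrate (200 nM, TAMRA/BHQ-2) plus 2 mM ATP added after 15 min compound preincubation with 50 nM enzyme, pH 8.0, poly(dI-dC) 2.5 ug/ml. Strand separation followed by fluorescence (525/598 nm) over 2 h, normalized to enzyme-free and DMSO controls.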

Sequence of Tumor susceptibility gene 101 protein (Homo sapiens) (Q99816 whole entry, looked up, the tested form may be a part): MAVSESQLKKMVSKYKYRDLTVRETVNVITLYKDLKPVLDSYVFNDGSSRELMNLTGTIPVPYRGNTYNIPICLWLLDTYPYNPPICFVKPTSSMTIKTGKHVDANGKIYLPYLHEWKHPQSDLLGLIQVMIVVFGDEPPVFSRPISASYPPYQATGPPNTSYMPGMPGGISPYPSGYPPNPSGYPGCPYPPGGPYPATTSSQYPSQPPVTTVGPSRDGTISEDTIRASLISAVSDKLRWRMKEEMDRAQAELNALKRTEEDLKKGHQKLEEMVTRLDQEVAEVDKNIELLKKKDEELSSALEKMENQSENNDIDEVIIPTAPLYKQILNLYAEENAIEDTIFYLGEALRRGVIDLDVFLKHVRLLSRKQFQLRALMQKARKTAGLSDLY
Sequence of Ubiquitin carboxyl-terminal hydrolase 2 (Homo sapiens) (O75604 whole entry, looked up): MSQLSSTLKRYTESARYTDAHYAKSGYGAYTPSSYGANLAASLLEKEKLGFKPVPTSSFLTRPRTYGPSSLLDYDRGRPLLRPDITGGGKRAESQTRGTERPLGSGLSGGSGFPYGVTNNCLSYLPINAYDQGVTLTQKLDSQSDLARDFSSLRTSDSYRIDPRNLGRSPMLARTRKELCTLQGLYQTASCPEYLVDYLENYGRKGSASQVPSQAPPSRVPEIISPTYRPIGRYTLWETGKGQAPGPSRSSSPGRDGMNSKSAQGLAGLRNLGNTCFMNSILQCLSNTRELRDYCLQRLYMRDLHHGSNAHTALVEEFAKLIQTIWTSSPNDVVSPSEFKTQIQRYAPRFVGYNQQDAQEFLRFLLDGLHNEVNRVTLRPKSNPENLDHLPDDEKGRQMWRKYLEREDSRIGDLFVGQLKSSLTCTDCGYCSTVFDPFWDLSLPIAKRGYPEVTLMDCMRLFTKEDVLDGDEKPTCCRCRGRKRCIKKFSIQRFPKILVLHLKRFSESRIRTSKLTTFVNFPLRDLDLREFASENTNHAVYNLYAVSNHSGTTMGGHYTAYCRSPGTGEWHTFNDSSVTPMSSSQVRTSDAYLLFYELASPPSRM
Sequence of RecQ-like DNA helicase BLM (Homo sapiens) (P54132 whole entry, looked up): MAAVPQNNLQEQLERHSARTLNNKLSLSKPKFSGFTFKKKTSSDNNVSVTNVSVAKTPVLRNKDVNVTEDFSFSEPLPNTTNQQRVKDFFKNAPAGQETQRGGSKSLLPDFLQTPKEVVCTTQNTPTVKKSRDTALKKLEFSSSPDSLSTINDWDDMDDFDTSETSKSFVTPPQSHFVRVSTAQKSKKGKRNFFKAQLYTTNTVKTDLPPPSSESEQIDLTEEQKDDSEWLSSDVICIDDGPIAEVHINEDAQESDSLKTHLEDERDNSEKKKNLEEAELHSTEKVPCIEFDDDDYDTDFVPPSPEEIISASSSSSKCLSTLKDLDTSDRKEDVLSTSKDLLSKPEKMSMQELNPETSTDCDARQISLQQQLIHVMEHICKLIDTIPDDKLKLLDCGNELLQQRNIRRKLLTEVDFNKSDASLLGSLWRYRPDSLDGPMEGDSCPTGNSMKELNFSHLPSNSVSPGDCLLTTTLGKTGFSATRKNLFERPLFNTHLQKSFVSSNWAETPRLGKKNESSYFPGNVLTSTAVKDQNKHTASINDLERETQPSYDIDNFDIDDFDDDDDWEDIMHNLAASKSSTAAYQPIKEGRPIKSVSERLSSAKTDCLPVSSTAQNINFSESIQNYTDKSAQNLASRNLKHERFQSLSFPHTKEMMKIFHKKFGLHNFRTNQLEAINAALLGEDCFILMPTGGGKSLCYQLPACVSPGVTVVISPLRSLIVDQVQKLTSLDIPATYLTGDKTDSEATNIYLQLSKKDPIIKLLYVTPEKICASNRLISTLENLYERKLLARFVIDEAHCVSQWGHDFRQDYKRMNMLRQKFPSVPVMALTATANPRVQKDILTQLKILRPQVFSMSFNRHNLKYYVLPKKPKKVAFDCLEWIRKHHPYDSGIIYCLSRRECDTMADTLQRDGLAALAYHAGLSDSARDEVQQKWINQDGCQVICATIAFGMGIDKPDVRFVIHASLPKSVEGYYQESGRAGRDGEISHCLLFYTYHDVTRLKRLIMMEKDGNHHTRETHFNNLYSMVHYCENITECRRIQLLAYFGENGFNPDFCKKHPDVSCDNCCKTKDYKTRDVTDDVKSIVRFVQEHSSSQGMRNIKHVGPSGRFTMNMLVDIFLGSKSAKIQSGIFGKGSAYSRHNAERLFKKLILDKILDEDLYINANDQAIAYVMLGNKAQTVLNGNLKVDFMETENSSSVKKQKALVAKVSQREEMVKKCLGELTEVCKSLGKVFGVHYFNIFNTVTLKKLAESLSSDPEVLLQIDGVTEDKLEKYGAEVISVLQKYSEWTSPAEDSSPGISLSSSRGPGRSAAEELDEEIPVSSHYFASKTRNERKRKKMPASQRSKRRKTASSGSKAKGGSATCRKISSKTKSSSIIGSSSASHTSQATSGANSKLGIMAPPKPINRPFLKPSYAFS
Sequence of DNA polymerase III PolC-type (Bacillus subtilis (strain 168)) (P13267 whole entry, looked up): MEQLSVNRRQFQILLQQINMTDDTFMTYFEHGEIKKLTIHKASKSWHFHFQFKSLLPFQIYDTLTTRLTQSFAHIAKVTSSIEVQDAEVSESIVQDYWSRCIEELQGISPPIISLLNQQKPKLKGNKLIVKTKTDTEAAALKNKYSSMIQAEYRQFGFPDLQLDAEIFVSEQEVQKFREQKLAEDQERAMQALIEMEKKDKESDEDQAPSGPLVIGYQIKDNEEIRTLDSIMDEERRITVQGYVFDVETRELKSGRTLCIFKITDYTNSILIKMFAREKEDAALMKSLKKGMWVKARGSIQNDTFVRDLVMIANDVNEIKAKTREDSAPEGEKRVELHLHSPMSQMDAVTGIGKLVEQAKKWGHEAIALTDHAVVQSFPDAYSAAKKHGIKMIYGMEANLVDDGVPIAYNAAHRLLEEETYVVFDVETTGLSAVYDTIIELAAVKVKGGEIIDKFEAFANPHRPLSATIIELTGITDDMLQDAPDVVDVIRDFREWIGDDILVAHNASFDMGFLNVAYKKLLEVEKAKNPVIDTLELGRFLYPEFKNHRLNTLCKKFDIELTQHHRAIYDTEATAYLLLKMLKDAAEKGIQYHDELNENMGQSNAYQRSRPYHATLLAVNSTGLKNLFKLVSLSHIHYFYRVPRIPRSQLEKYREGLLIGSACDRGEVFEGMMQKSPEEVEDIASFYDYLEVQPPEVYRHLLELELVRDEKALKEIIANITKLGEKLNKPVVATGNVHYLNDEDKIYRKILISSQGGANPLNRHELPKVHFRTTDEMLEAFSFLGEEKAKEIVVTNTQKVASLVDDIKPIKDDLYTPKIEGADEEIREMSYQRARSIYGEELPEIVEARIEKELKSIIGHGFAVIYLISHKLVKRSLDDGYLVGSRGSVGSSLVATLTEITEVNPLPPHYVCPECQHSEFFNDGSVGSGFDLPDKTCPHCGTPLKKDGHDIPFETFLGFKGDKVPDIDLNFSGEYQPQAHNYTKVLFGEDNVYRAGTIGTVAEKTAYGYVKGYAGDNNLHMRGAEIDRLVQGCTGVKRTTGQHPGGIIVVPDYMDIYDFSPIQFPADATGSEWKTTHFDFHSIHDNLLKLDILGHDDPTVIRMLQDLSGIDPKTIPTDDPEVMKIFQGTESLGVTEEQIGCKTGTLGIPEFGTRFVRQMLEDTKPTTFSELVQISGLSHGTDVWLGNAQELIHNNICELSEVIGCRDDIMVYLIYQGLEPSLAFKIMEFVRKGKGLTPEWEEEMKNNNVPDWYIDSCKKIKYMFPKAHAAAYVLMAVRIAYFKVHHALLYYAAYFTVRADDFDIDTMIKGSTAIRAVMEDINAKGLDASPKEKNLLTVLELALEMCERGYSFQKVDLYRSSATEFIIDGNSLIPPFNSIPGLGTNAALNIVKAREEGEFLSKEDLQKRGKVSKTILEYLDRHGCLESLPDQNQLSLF

Compound	outcome [1]	outcome [2]	Potency [3]	Potency [4]	outcome [5]	outcome [6]	Potency [7]	outcome [8]	outcome [9]	outcome [10]
C[C@@H]1C(=O)NC2=Nc3cccc(Cl)c3CN21	inactive	inactive	inactive	inactive	inactive	inactive	inactive	inactive	inactive	–
O=C(O)c1cc2cc(Cc3cccnc3)ccc2o1	inactive	inactive	inactive	inactive	inactive	inactive	inactive	inactive	inactive	–
CN=C(NC#N)Nc1ccc(C2=NNC(=O)CC2C)cc1 (centres undefined)	–	–	–	–	inactive	–	–	–	–	–
CCCn1c(=O)[nH]c(=O)c2[nH]cnc21	inactive	inactive	inactive	inactive	inactive	inactive	inactive	inactive	inactive	–
O=C1CCC(c2ccc(-n3ccnc3)cc2)=NN1	inactive	inactive	inactive	inactive	inactive	inactive	inactive	inactive	inactive	inactive
CCCC1O[C@@H]2C[C@H]3[C@@H]4CCC5=CC(=O)C=C[C@]5(C)[C@H]4[C@@H](O)C[C@]3(C)[C@]2(C(=O)CO)O1 (some centres undefined)	inactive	inactive	inactive	inactive	–	inactive	inactive	inactive	–	–
COc1cc2c(cc1O)CC[C@@H]1[C@@H]2CC[C@]2(C)[C@@H](O)CC[C@@H]12	inactive	inactive	inactive	–	–	inactive	inactive	inactive	–	–
CC(=O)O[C@H]1C[C@@H]2CC[C@@H]3[C@H](CC[C@@]4(C)[C@H]3C[C@H]([N+]3(C)CCCCC3)[C@@H]4OC(C)=O)[C@@]2(C)C[C@@H]1[N+]1(C)CCCCC1	–	inactive	inactive	inactive	–	inactive	inactive	inactive	inactive	–
CN1C2CCC1CC(OC(=O)c1c[nH]c3ccccc13)C2 (centres undefined)	inactive	inactive	–	–	inactive	inactive	inactive	inactive	inactive	inactive
N[C@@H](Cc1cnc[nH]1)C(=O)O	inactive	inactive	inactive	inactive	inactive	inactive	inactive	inactive	inactive	–
CC[C@H](C)C(=O)O[C@H]1CCC=C2C=C[C@H](C)[C@H](CC[C@@H]3C[C@@H](O)CC(=O)O3)[C@H]21	inactive	inactive	–	–	–	inactive	inactive	inactive	–	–
COc1cc(NS(C)(=O)=O)ccc1Nc1c2ccccc2nc2ccccc12	–	inactive	3.69 µM (active)	0.521 µM (active)	–	inactive	–	inactive	–	–
N[C@H](CO)C(=O)O	inactive	inactive	inactive	inactive	inactive	inactive	inactive	inactive	inactive	–
C[N+]1(CCCCC[N+]2(C)CCCC2)CCCC1	inactive	inactive	inactive	inactive	inactive	inactive	inactive	inactive	inactive	–
C1CCc2nnnn2CC1	inactive	–	inactive	inactive	inactive	inactive	inactive	inactive	inactive	–
CC(C)COC(=O)OCN1C(=O)CN(CCN2CC(=O)N(COC(=O)OCC(C)C)C(=O)C2)CC1=O	inactive	inactive	inactive	inactive	inactive	inactive	inactive	inactive	inactive	inactive
C[C@]12CC[C@@H]3c4ccc(O)cc4CC[C@H]3[C@@H]1CC[C@@H]2O	inactive	inactive	inactive	inactive	inactive	inactive	inactive	inactive	–	–
CNCCC=C1c2ccccc2CCc2ccccc21	–	–	–	–	inactive	inactive	inactive	inactive	–	inactive
CC1(C)CCC(NC(=O)[C@@H](N)CCC(=O)O)CC1	inactive	inactive	inactive	inactive	inactive	inactive	inactive	inactive	inactive	–
COC(=O)[C@H]1[C@H]2C[C@H]3c4[nH]c5ccccc5c4CCN3C[C@H]2CC[C@@H]1O	inactive	inactive	inactive	inactive	inactive	inactive	inactive	inactive	inactive	–
CCC(NC(C)C)C(O)c1ccc(O)c(O)c1 (centres undefined)	inactive	inactive	inactive	inactive	inactive	inactive	inactive	inactive	inactive	–
CC(C)C[C@H]1C(=O)N2CCC[C@H]2[C@]2(O)O[C@](NC(=O)[C@@H]3C=C4c5cccc6[nH]c(Br)c(c56)C[C@H]4N(C)C3)(C(C)C)C(=O)N12	inactive	inactive	inactive	–	–	inactive	inactive	inactive	inactive	–
CNCCC(Oc1ccccc1C)c1ccccc1 (centres undefined)	inactive	inactive	inactive	inactive	inactive	inactive	inactive	inactive	inactive	–
CC(CCc1ccccc1)NCC(O)c1ccc(O)c(C(N)=O)c1 (centres undefined)	inactive	inactive	inactive	inactive	inactive	inactive	inactive	inactive	inactive	inactive
CC(C)NC[C@@H](O)COc1cccc2ccccc12	–	–	–	–	inactive	–	–	–	–	inactive
Oc1ccc(O)cc1	–	–	inactive	–	–	inactive	5.32 µM (active)	inactive	inactive	–
COc1cc(-c2ccc(=O)[nH]n2)ccc1OC(F)F	–	–	–	–	inactive	–	–	–	–	–
Nc1cc(Cl)c(NC2=NCCN2)c(Cl)c1	inactive	inactive	inactive	inactive	inactive	inactive	inactive	inactive	inactive	–

— PubChem BioAssay (NCATS)
